# Measured values published in PubChem BioAssay (NCATS).
# Where “and” joins values, the source holds several entries; their conditions need not be identical. Identical values can stand only once. Records with an inconclusive call do not appear. A number with no mark means an inactive call. Calls follow the shape of the dose curve; as a rule, active = well fitted activation curve with a large enough effect; inconclusive = small, poorly fitted or top-dose-only effect; inactive = no such curve, though single readings can be large or run the other way.
# Molecular target: Cellular tumor antigen p53 (Homo sapiens) (UniProt P04637)
# Sequence (P04637 whole entry, looked up): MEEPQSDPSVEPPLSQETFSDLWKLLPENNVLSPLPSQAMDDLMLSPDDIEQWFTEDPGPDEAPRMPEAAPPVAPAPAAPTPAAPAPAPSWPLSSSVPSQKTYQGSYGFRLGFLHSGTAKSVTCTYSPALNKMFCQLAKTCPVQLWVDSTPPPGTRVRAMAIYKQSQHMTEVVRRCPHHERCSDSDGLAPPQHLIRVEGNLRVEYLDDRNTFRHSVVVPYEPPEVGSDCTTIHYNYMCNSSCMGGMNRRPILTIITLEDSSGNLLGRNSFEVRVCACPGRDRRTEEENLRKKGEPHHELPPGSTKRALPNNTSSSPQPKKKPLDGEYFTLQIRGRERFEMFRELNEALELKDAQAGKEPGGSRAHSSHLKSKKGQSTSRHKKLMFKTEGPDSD
# Assay: Primary qHTS for small molecule compounds that upregulate eGFP-tagged delta133p53alpha (in N-terminal) cells. (AID 2060322);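 also: cells pre-induced with doxycycline then dosed without doxycycline; series mostly up to about 56 µM; 0% = DMSO vehicle and 100% = reference activator; nearly all actives have a fitted effect of over 75% in size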
# Conditions: NCI-H358 eGFP-delta133p53alpha fluorescence, 24 h; activation: stronger effect = higher value
# Method in brief: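 NCI-H358 cells pre-induced 24 h with 10 ng/ml doxycycline for eGFP-delta133p53alpha, plated dox-free and exposed 24 h at 37C to titrated compounds. Fixed, Hoechst-stained; gated GFP peak intensity by laser scanning cytometry, normalized to DMSO (0%) and 57.5 uM 5-azacytidine (100%).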
row,SMILES,activation
1,Nc1ccc(-c2ccc3ccccc3n2)cc1,29.5%
2,CCn1cc(C(=O)O)c(=O)c2cnc(N3CCNCC3)nc21,0.837%
3,Nc1ccc([N+](=O)[O-])cc1O,-7.53%
4,COC(=O)c1ccc(NC(C)=O)cc1OC,-12.6%
5,COC(=O)CCCCC(CCSS/C(CCO)=C(\C)N(C=O)Cc1cnc(C)nc1N)SC(C)=O (stereo not given),10%
6,CN1CCN(CCC(=O)N2c3ccccc3Sc3ccc(C(F)(F)F)cc32)CC1,18.6%
7,CN1CCCN(C(=O)c2cccc(-c3ccc(C=C4C(=O)Nc5ccc(Cl)cc54)o3)c2)CC1,19.8%
8,Cc1ncc(CO)c(C=O)c1O,-3.35%
9,COc1cc(C)nc(-n2nc(C)cc2OC)n1,-12.6%
10,CN(C)CCN(Cc1ccccc1)c1ccccn1,24.3%
11,NS(=O)(=O)c1cc2c(cc1Cl)NC(CSCc1ccccc1)=NS2(=O)=O,-16.7%
12,O=C(c1ccco1)N1CCNCC1,-10.9%
13,OCCOCCN1CCN(C(c2ccccc2)c2ccc(Cl)cc2)CC1 (stereo not given),8.47%
14,COC1=C(OC)C(=O)C(CC=C(C)CCC=C(C)CCC=C(C)CCC=C(C)CCC=C(C)CCC=C(C)CCC=C(C)CCC=C(C)CCC=C(C)CCC=C(C)C)=C(C)C1=O,0.831%
15,CC(=O)[C@@]1(O)CC[C@H]2[C@@H]3C[C@H](C)C4=CC(=O)CC[C@]4(C)[C@H]3CC[C@@]21C,-5.86%
16,OCc1ccccc1O,-1.69%
17,COc1ccc2c(c1)CC[C@H]1[C@@H]2CC[C@]2(C)[C@@H](NCCCCCCN3C(=O)C=CC3=O)CC[C@H]12,38.4%
18,Cn1c(=O)c2c(ncn2CC(=O)O)n(C)c1=O,1.69%
19,CC(=O)N[C@H]1[C@H]([C@H](O)[C@H](O)CO)OC(C(=O)O)=C[C@@H]1N=C(N)N,5.02%
20,CCc1cc2cc(OC)c(OC)cc2c(Cc2ccccc2)n1,-22.6%

row,SMILES,activation
1,CC1=C(C(=O)O)N2C(=O)[C@@H](NC(=O)[C@H](N)c3ccc(O)cc3)[C@H]2SC1,0%
2,Nc1ncn([C@@H]2O[C@H](CO)[C@@H](O)[C@@H]2O)c(=O)n1,26.1%
3,CCCCOCCOC(=O)c1cccnc1,-10.7%
4,Oc1cccc(-c2c3nc(c(-c4cccc(O)c4)c4ccc([nH]4)c(-c4cccc(O)c4)c4nc(c(-c5cccc(O)c5)c5ccc2[nH]5)CC4)C=C3)c1,25.9%
5,CC(=O)O[C@H]1CC[C@@]2(C)C(=CC[C@@H]3[C@@H]2CC[C@]2(C)C(C(C)=O)=CC[C@@H]32)C1,4.18%
6,Nc1nc(=O)n([C@@H]2O[C@H](CO)[C@@H](O)[C@@H]2F)cc1I,-22%
7,Cc1ccc(S(=O)(=O)NC(=O)NC2CCCCCCC2)cc1,-3.95%
8,CC1(C)S[C@@H]2[C@H](N=CN3CCCCCC3)C(=O)N2[C@H]1C(=O)O,-11.9%
9,CCOc1ccc(Cc2cc([C@@H]3O[C@H](CO)[C@@H](O)[C@H](O)[C@@H]3O)ccc2Cl)cc1,-1.71%
10,C[C@H]1C[C@H](O)c2ccsc2S1(=O)=O,-26.6%
11,C[C@]1(Cn2ccnn2)[C@H](C(=O)O)N2C(=O)C[C@H]2S1(=O)=O,-22.6%
12,O=C(O)CCCCC1CCSS1 (stereo not given),5.08%
13,Cc1noc(NS(=O)(=O)c2ccc(N)cc2)c1C,9.21% and -0.487%
14,O=C(O)c1ccnc2cc(C(OCCCN3CCCCC3)c3ccccc3Cl)[nH]c12 (stereo not given),1.12%
15,C/C=C1\[C@H]2C=C(C)C[C@]1(N)c1ccc(=O)[nH]c1C2,5.08%
16,CC(C)(C)NCC(O)COc1ccccc1OCC1CCCO1 (stereo not given),10.9%
17,O=C(O)CCNC(=O)c1ccccc1,-12.6%
18,COC(=O)N[C@H](C(=O)N[C@@H](Cc1ccccc1)[C@@H](O)CN(Cc1ccc(-c2ccccn2)cc1)NC(=O)[C@@H](NC(=O)OC)C(C)(C)C)C(C)(C)C,-2.82% and 23.4%
19,NC(CO)(CO)CO,-22%
20,O=C(NNC(=O)c1ccc(CNS(=O)(=O)c2ccc(F)c(Cl)c2)cc1)c1ccccc1,15.5%
